# Measurements reported in the supplement of paper PMC8728848.
# About 410 targets per protein were measured; listed, in parts, are those with the strongest signals and a random draw of the rest.
# Assays:
# Test in all cases: glycan array binding signal (z-score within array); higher = stronger binding
# Settings in all cases: glycan notation: IUPAC condensed, linker removed
# [1] = target: Fuc(a1-2)Gal(b1-3)GalNAc(a1-3)[Fuc(a1-2)]Gal(b1-4)Glc
# In short: (§1)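 Negative Z-scores can be read as non-binding. The Z-score is calculated within each array and then averaged across arrays of one protein sequence at different concentrations or buffers and across linkers. Arrays, 3228 in all, were curated from the Consortium for Functional Glycomics database and kept only where the protein sequence was available.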
# [2] = target: Fuc(a1-2)Gal(b1-3)GalNAc(b1-3)Gal
# In short: as §1
# Fuc(a1-2)Gal(b1-4)GlcNAc = target: Fuc(a1-2)Gal(b1-4)GlcNAc
# In short: as §1
# [3] = target: Fuc(a1-2)Gal(b1-4)GlcNAc(b1-6)GalNAc
# In short: as §1
# [4] = target: Fuc(a1-2)[Gal(a1-3)]Gal(b1-3)GlcNAc(b1-3)GalNAc
# In short: as §1
# [5] = target: Fuc(a1-2)[GalNAc(a1-3)]Gal(b1-4)Glc
# In short: as §1
# [6] = target: Fuc(a1-2)[GalNAc(b1-3)]Gal
# In short: as §1
# [7] = target: Fuc(a1-3)[Gal(b1-4)]GlcNAc(b1-2)Man(a1-3)[Fuc(a1-3)[Gal(b1-4)]GlcNAc(b1-2)Man(a1-6)]Man(b1-4)GlcNAc(b1-4)GlcNAc
# In short: as §1
# [8] = target: Gal(a1-3)Gal(b1-3)GlcNAc(b1-3)GalNAc
# In short: as §1
# [9] = target: Gal(b1-3)GlcNAc(a1-6)Gal(b1-4)GlcNAc
# In short: as §1
# [10] = target: Gal(b1-3)GlcNAc(b1-3)Gal(b1-4)Glc
# In short: as §1
# [11] = target: Gal(b1-3)GlcNAc(b1-3)Gal(b1-4)GlcNAc(b1-6)[Gal(b1-3)GlcNAc(b1-3)]Gal(b1-4)Glc
# In short: as §1
# [12] = target: Gal(b1-3)GlcNAc(b1-6)[Gal(b1-3)]GalNAc
# In short: as §1
# [13] = target: Gal(b1-3)[GlcNAc(b1-6)]GalNAc
# In short: as §1
# [14] = target: Gal(b1-4)GlcNAc(b1-2)[Gal(b1-4)GlcNAc(b1-4)]Man(a1-3)[GlcNAc(b1-4)][Gal(b1-4)GlcNAc(b1-2)[Gal(b1-4)GlcNAc(b1-6)]Man(a1-6)]Man(b1-4)GlcNAc(b1-4)GlcNAc
# In short: as §1
# [15] = target: Gal(b1-4)GlcNAc(b1-2)[Gal(b1-4)GlcNAc(b1-6)]Man(a1-6)[Gal(b1-4)GlcNAc(b1-2)Man(a1-3)]Man(b1-4)GlcNAc(b1-4)[Fuc(a1-6)]GlcNAc
# In short: as §1
# [16] = target: Gal(b1-4)GlcNAc(b1-3)Gal(b1-3)GlcNAc
# In short: as §1
# [17] = target: Gal(b1-4)GlcNAc(b1-3)Gal(b1-4)Glc
# In short: as §1
# [18] = target: Gal(b1-4)GlcNAc(b1-3)Gal(b1-4)GlcNAc(b1-2)Man(a1-3)[Gal(b1-4)GlcNAc(b1-3)Gal(b1-4)GlcNAc(b1-2)Man(a1-6)]Man(b1-4)GlcNAc(b1-4)[Fuc(a1-6)]GlcNAc
# In short: as §1
# [19] = target: Gal(b1-4)GlcNAc(b1-3)Gal(b1-4)GlcNAc(b1-3)Gal(b1-4)GlcNAc(b1-2)Man(a1-3)[Gal(b1-4)GlcNAc(b1-3)Gal(b1-4)GlcNAc(b1-3)Gal(b1-4)GlcNAc(b1-2)Man(a1-6)]Man(b1-4)GlcNAc(b1-4)[Fuc(a1-6)]GlcNAc
# In short: as §1
# [20] = target: Gal(b1-4)GlcNAc(b1-3)Gal(b1-4)GlcNAc(b1-3)Gal(b1-4)GlcNAc(b1-3)Gal(b1-4)GlcNAc(b1-2)Man(a1-3)[Gal(b1-4)GlcNAc(b1-3)Gal(b1-4)GlcNAc(b1-3)Gal(b1-4)GlcNAc(b1-3)Gal(b1-4)GlcNAc(b1-2)Man(a1-6)]Man(b1-4)GlcNAc(b1-4)[Fuc(a1-6)]GlcNAc
# In short: as §1
# [21] = target: Gal(b1-4)GlcNAc(b1-3)Gal(b1-4)GlcNAc(b1-3)Gal(b1-4)GlcNAc(b1-3)Gal(b1-4)GlcNAc(b1-3)Gal(b1-4)GlcNAc(b1-2)Man(a1-3)[Gal(b1-4)GlcNAc(b1-3)Gal(b1-4)GlcNAc(b1-3)Gal(b1-4)GlcNAc(b1-3)Gal(b1-4)GlcNAc(b1-3)Gal(b1-4)GlcNAc(b1-2)Man(a1-6)]Man(b1-4)GlcNAc(b1-4)[Fuc(a1-6)]GlcNAc
# In short: as §1
# [22] = target: Gal(b1-4)GlcNAc(b1-3)Gal(b1-4)GlcNAc(b1-3)Gal(b1-4)GlcNAc(b1-3)Gal(b1-4)GlcNAc(b1-3)Gal(b1-4)GlcNAc(b1-3)Gal(b1-4)GlcNAc(b1-2)Man(a1-3)[Gal(b1-4)GlcNAc(b1-3)Gal(b1-4)GlcNAc(b1-3)Gal(b1-4)GlcNAc(b1-3)Gal(b1-4)GlcNAc(b1-3)Gal(b1-4)GlcNAc(b1-3)Gal(b1-4)GlcNAc(b1-2)Man(a1-6)]Man(b1-4)GlcNAc(b1-4)GlcNAc
# In short: as §1
# [23] = target: Gal(b1-4)GlcNAc(b1-3)Gal(b1-4)GlcNAc(b1-3)[Gal(b1-4)GlcNAc(b1-3)Gal(b1-4)GlcNAc(b1-6)]GalNAc
# In short: as §1
# Gal3S(b1-4)GlcNAc6S = target: Gal3S(b1-4)GlcNAc6S
# In short: as §1
# [24] = target: GalNAc(b1-4)GlcNAc(b1-2)Man
# In short: as §1
# [25] = target: GlcNAc(a1-4)Gal(b1-4)GlcNAc(b1-3)Gal(b1-4)Glc
# In short: as §1
# [26] = target: GlcNAc(b1-2)Man(a1-3)[GlcNAc(b1-2)Man(a1-6)]Man(b1-4)GlcNAc(b1-4)[Fuc(a1-6)]GlcNAc
# In short: as §1
# [27] = target: GlcNAc(b1-2)[GlcNAc(b1-6)]Man(a1-6)[GlcNAc(b1-2)Man(a1-3)]Man(b1-4)GlcNAc(b1-4)[Fuc(a1-6)]GlcNAc
# In short: as §1
# [28] = target: GlcNAc(b1-3)Gal(b1-4)GlcNAc(b1-2)Man(a1-3)[GlcNAc(b1-3)Gal(b1-4)GlcNAc(b1-2)Man(a1-6)]Man(b1-4)GlcNAc(b1-4)[Fuc(a1-6)]GlcNAc
# In short: as §1
binder,measurement,setting,value
"LCA (Lens culinaris), P02870 (protein) MASLQTQMISFYLIFLSILLTTIFFFKVNSTETTSFSITKFSPDQKNLIFQGDGYTTKGKLTLTKAVKSTVGRALYSTPIHIWDRDTGNVANFVTSFTFVIDAPSSYNVADEFTFFIAPVDTKPQTGGGYLGVFNSKEYDKTSQTVAVEFDTFYNAAWDPSNKERHIGIDVNSIKSVNTKSWNLQNGERANVVIAFNAATNVLTVTLTYPNSLEEENVTSYTLNEVVPLKDVVPEWVRIGFSATTGAEFAAHEVHSWSFHSELGGTSSSKQAADA",glycan array binding signal (z-score),[1],-0.201
same,glycan array binding signal (z-score),[2],-0.218
same,glycan array binding signal (z-score),Fuc(a1-2)Gal(b1-4)GlcNAc,-0.217
same,glycan array binding signal (z-score),[3],-0.218
same,glycan array binding signal (z-score),[4],-0.238
same,glycan array binding signal (z-score),[5],-0.232
same,glycan array binding signal (z-score),[6],-0.257
same,glycan array binding signal (z-score),[7],-0.237
same,glycan array binding signal (z-score),[8],-0.227
same,glycan array binding signal (z-score),[9],-0.211
same,glycan array binding signal (z-score),[10],-0.231
same,glycan array binding signal (z-score),[11],-0.238
same,glycan array binding signal (z-score),[12],-0.231
same,glycan array binding signal (z-score),[13],-0.238
same,glycan array binding signal (z-score),[14],-0.235
same,glycan array binding signal (z-score),[15],4.72
same,glycan array binding signal (z-score),[16],-0.225
same,glycan array binding signal (z-score),[17],-0.205
same,glycan array binding signal (z-score),[18],4.42
same,glycan array binding signal (z-score),[19],4.2
same,glycan array binding signal (z-score),[20],3.87
same,glycan array binding signal (z-score),[21],3.85
same,glycan array binding signal (z-score),[22],-0.192
same,glycan array binding signal (z-score),[23],0.058
same,glycan array binding signal (z-score),Gal3S(b1-4)GlcNAc6S,-0.227
same,glycan array binding signal (z-score),[24],-0.199
same,glycan array binding signal (z-score),[25],-0.135
same,glycan array binding signal (z-score),[26],5.54
same,glycan array binding signal (z-score),[27],8.45
same,glycan array binding signal (z-score),[28],5.29
